Assay results as given in the supplement of paper PMC12645437, “Orthogonal IMiD-Degron Pairs Induce Selective Protein Degradation in Cells” (ACS Chemical Biology, 2025).
In all, about 8,300 sequences were measured (“log2 fold change of degron read counts, EGFP-low vs EGFP+ sorted cells (limma voom), compound-induced degradation”: median about -1.1, highest 2% from about 3.2 on). For the sample, the highest values were picked, then their nearest neighbours and some sequences at random.

T1: CRBN, Q96SW2
T1 chain: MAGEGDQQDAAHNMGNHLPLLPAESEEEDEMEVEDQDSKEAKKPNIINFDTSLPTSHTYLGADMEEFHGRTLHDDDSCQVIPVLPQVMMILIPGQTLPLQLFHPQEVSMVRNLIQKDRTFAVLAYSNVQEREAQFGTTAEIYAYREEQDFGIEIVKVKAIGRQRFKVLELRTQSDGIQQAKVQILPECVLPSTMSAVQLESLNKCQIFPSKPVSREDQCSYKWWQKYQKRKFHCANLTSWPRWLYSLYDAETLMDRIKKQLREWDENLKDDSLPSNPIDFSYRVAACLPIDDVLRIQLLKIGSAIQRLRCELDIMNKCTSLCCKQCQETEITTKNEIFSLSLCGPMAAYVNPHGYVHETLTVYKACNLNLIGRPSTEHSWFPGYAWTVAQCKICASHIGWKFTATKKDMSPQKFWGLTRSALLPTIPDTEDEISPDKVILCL

B1: 46F_47Y_49N_50I_52G_53A_54F_55F_67L_, Q9UKT9 (peptide)
chain: FYCNICGAFFTQKGNLLRHIKL
B2: 46F_47Y_49E_50Q_52G_53A_54E_55F_67L_, Q9UKT9 (peptide)
chain: FYCEQCGAEFTQKGNLLRHIKL
B3: 46F_47H_49P_50Q_52G_53A_54C_55F_67L_, Q9UKT9 (peptide)
chain: FHCPQCGACFTQKGNLLRHIKL
B4: 46F_47K_49P_50V_52G_53A_54A_55F_67L_, Q9UKT9 (peptide)
chain: FKCPVCGAAFTQKGNLLRHIKL
B5: 46F_47E_49E_50I_52G_53H_54P_55F_67L_, Q9UKT9 (peptide)
chain: FECEICGHPFTQKGNLLRHIKL
B6: 46F_47W_49P_50I_52G_53H_54K_55F_67L_, Q9UKT9 (peptide)
chain: FWCPICGHKFTQKGNLLRHIKL
B7: 46F_47F_49P_50I_52G_53R_54W_55F_67L_, Q9UKT9 (peptide)
chain: FFCPICGRWFTQKGNLLRHIKL
B8: 46F_47V_49E_50I_52G_53H_54P_55F_67L_, Q9UKT9 (peptide)
chain: FVCEICGHPFTQKGNLLRHIKL
B9: 46F_47H_49E_50I_52G_53A_54C_55F_67L_, Q9UKT9 (peptide)
chain: FHCEICGACFTQKGNLLRHIKL
B10: 46F_47W_49E_50I_52G_53A_54C_55F_67L_, Q9UKT9 (peptide)
chain: FWCEICGACFTQKGNLLRHIKL
B11: 46F_47I_49E_50I_52G_53A_54C_55F_67L_, Q9UKT9 (peptide)
chain: FICEICGACFTQKGNLLRHIKL
B12: 46F_47F_49E_50I_52G_53A_54C_55F_67L_, Q9UKT9 (peptide)
chain: FFCEICGACFTQKGNLLRHIKL
B13: 46F_47N_49E_50I_52G_53A_54C_55F_67L_, Q9UKT9 (peptide)
chain: FNCEICGACFTQKGNLLRHIKL
B14: 46F_47A_49E_50I_52G_53A_54C_55F_67L_, Q9UKT9 (peptide)
chain: FACEICGACFTQKGNLLRHIKL
B15: 46F_47L_49E_50I_52G_53A_54C_55F_67L_, Q9UKT9 (peptide)
chain: FLCEICGACFTQKGNLLRHIKL
B16: 46F_47E_49N_50Q_52G_53H_54I_55F_67L_, Q9UKT9 (peptide)
chain: FECNQCGHIFTQKGNLLRHIKL
B17: 46F_47V_49E_50I_52G_53R_54M_55F_67L_, Q9UKT9 (peptide)
chain: FVCEICGRMFTQKGNLLRHIKL
B18: 46F_47H_49E_50I_52G_53H_54N_55F_67L_, Q9UKT9 (peptide)
chain: FHCEICGHNFTQKGNLLRHIKL
B19: 46F_47E_49N_50I_52G_53A_54H_55F_67L_, Q9UKT9 (peptide)
chain: FECNICGAHFTQKGNLLRHIKL
B20: 46F_47I_49E_50I_52G_53A_54Q_55F_67L_, Q9UKT9 (peptide)
chain: FICEICGAQFTQKGNLLRHIKL
B21: 46F_47Y_49E_50I_52G_53A_54Q_55F_67L_, Q9UKT9 (peptide)
chain: FYCEICGAQFTQKGNLLRHIKL
B22: 46F_47D_49E_50I_52G_53A_54Q_55F_67L_, Q9UKT9 (peptide)
chain: FDCEICGAQFTQKGNLLRHIKL
B23: 46F_47H_49E_50I_52G_53A_54Q_55F_67L_, Q9UKT9 (peptide)
chain: FHCEICGAQFTQKGNLLRHIKL
B24: 46F_47R_49E_50I_52G_53A_54Q_55F_67L_, Q9UKT9 (peptide)
chain: FRCEICGAQFTQKGNLLRHIKL
B25: 46F_47E_49E_50I_52G_53A_54Q_55F_67L_, Q9UKT9 (peptide)
chain: FECEICGAQFTQKGNLLRHIKL
B26: 46F_47F_49E_50I_52G_53A_54Q_55F_67L_, Q9UKT9 (peptide)
chain: FFCEICGAQFTQKGNLLRHIKL
B27: 46F_47L_49E_50I_52G_53A_54Q_55F_67L_, Q9UKT9 (peptide)
chain: FLCEICGAQFTQKGNLLRHIKL
B28: 46F_47T_49E_50I_52G_53A_54Q_55F_67L_, Q9UKT9 (peptide)
chain: FTCEICGAQFTQKGNLLRHIKL
B29: 46F_47M_49E_50I_52G_53A_54Q_55F_67L_, Q9UKT9 (peptide)
chain: FMCEICGAQFTQKGNLLRHIKL
B30: 46F_47Q_49E_50I_52G_53A_54Q_55F_67L_, Q9UKT9 (peptide)
chain: FQCEICGAQFTQKGNLLRHIKL
B31: 46F_47W_49E_50I_52G_53A_54Q_55F_67L_, Q9UKT9 (peptide)
chain: FWCEICGAQFTQKGNLLRHIKL

Molecular target: T1, CRBN, Q96SW2
Assay: log2 fold change of degron read counts, EGFP-low vs EGFP+ sorted cells (limma voom), compound-induced degradation; higher = more compound-induced degradation of the degron-EGFP fusion; degrons are variants of IKZF1/3 zinc finger 2; compound dose not given here
Settings: Jurkat, 18 h
Protocol: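 Pooled library of 8380 IKZF3 ZF2 degron mutants (positions 146-167 varied within the IKZF3 130-189 degron; only the varied core is printed, flanks not printed) fused to EGFP with IRES-mCherry, lentivirally expressed in Jurkat cells. mCherry+ cells were treated with one IMiD compound for 18 h (dose not stated) and FACS-sorted into EGFP-low and EGFP+ populations. Degron sequences were counted by NGS, and log2FC (EGFP-low vs EGFP+) was estimated by limma voom over 3 biological replicates.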

[1] = compound: compound 19 (5-tert-butyl-thalidomide)
[2] = compound: compound 22 (5-morpholino-thalidomide)
[3] = compound: compound 33 (diphenyl IMiD analogue)
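Also: pooled lentiviral library of zinc finger degron-EGFP fusions in mCherry-positive Jurkat cells, FACS-sorted after compound exposure, with degron abundance counted by next-generation sequencing.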

Sequence	log2 fold change of degron read counts [1]	log2 fold change of degron read counts [2]	log2 fold change of degron read counts [3]	log2 fold change of degron read counts (compound: thalidomide)
B1	1.22	1.41	0.651	-0.835
B2	-0.252	-0.709	-0.311	-2.41
B3	-0.735	-0.785	0.174	-1.82
B4	1.7	-0.2	-1.11	0.798
B5	-2.97	-3.81	-1.95	-1.68
B6	-0.246	-0.231	-0.673	-0.717
B7	1.04	1	-0.146	-0.692
B8	-1.95	-1.66	-1.45	-0.105
B9	2.97	2.54	1.42	0.134
B10	3.85	3.79	2.77	1.16
B11	-0.122	2.02	2.45	2.64
B12	3.78	3.84	2.33	1.61
B13	2.72	0.812	0.513	0.0996
B14	3.71	2.6	1.54	0.745
B15	1.19	-0.209	1.6	1.57
B16	-3.19	-3.02	-3.5	-3.26

Sequence	log2 fold change of degron read counts [1]	log2 fold change of degron read counts [2]	log2 fold change of degron read counts [3]	log2 fold change of degron read counts (compound: thalidomide)
B17	-2.37	-1.56	-0.324	-0.297
B18	-2.97	-3.92	-2.88	-3.29
B19	-1.95	-2.29	0.157	0.612
B20	0.506	2.86	3.06	3.16
B21	3.6	3.55	3.13	2.12
B22	2.04	0.951	-0.0023	1.29
B23	2.66	2.64	2	0.968
B24	0.162	0.149	1.38	1.94
B25	-0.353	-0.866	1.45	2.5
B26	3.67	3.67	2.56	1.93
B27	1.29	-0.49	1.79	2.07
B28	0.557	1.85	2.25	2.92
B29	0.486	0.824	2.7	1.97
B30	0.962	2.24	2.41	3.56
B31	3.54	3.93	2.7	2.04
